# Reference: PubChem BioAssay AID1063 (University of Pittsburgh Molecular Library Screening Center, 2008)
# In all, about 200,000 compounds went through this assay and about 18,000 (9%) were called active. Rule as the data show it: active = inhibition above about 50%; inactive = the rest. For the sample, actives were picked, then their nearest neighbours and some compounds at random. Where a SMILES comes first, the peptide text is derived from it. The star is where a group is joined. Bz = O=C(c1ccccc1)*
# Assay: Leishmania major promastigote growth inhibition, primary screen (AID 1063);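 also: promastigotes grown with compound for 44 hours at 28 °C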
# Settings: Leishmania major promastigotes, resazurin fluorescence viability; at 10 µM; active compounds read high
row,SMILES,inhibition
1,COc1cc(SC)ccc1C(=O)NCCOc1ccccc1Cl,1.79% (inactive)
2,CCOc1ncccc1C(=O)OCC(=O)NC1CC1,4.89% (inactive)
3,COC(=O)c1cc2n(n1)CCCNC2=O,-4.96% (inactive)
4,CCOC(=O)N/N=C/c1cn(Cc2ccccc2Cl)c2ccccc12,83.9% (active)
5,CC(C)n1c(SCC(=O)Nc2ccccc2N2CCCCC2)nc2c1c(=O)n(C)c(=O)n2C,58.5% (active)
6,O=C(C1CCN(C2CCN(Cc3ccc4cc(F)ccc4n3)CC2)CC1)N1CCCC1,48.3% (inactive)
7,O=C(NCC1CCCCC1)c1cc(S(=O)(=O)N2CCCCC2)ccc1N1CCOCC1,7.99% (inactive)
8,CCOC(=O)c1cc(-c2ccc(F)cc2)n(CC(=O)NCc2ccccn2)c1C,3.59% (inactive)
9,O=c1c(Cl)c(NC2CC2)cnn1-c1ccccc1,-1.71% (inactive)
10,CCOc1ccc(S(=O)(=O)N2CCCCCC2)c2ccccc12,14% (inactive)
11,O=C(NC(Cc1ccccc1)C(=O)N1CCCC1C(=O)O)c1ccccc1 (stereo not drawn) (Bz-Phe-Pro-OH; configuration not given here),-8.5% (inactive)
12,COc1ccc(C2CC(c3cccs3)Nc3nnnn32)cc1 (stereo not drawn),-4.3% (inactive)
13,Cc1cc(C(=O)Nc2ccccc2N2CCOCC2)c2ccccc2n1,1.07% (inactive)
14,COc1ccc(Cn2c(=O)cc(C)[nH]c2=S)cc1,-4.72% (inactive)
15,COCC1CCCN(Cc2nc(-c3ccc4c(c3)OCO4)no2)C1 (stereo not drawn),0.34% (inactive)
16,COc1ccc(C(=O)Nc2ccc(NC(=O)C(C)C)nc2)cc1,25.1% (inactive)
17,CCCC(O)(CCC)C(=O)NN(C(=O)CCl)c1cccc(C)c1,82.9% (active)
18,Cc1ccc(-c2csc(N(Cc3ccco3)C(=O)c3cccs3)n2)cc1,100% (active)
19,O=C(NCCCN1CCOCC1)c1cc2c(s1)CCC2,79% (active)
20,O=C(CSc1nnc2scc(-c3ccc(F)cc3)n12)NCc1ccco1,-2.03% (inactive)

row,SMILES,inhibition
1,CN(C)C(=O)CSc1n[nH]c(-c2ccco2)n1,-3.34% (inactive)
2,O=C(CSc1nnc(C2CC2)n1Cc1ccccc1)Nc1cccnc1Cl,3.75% (inactive)
3,CCN1CCN(C(=O)CN(C)S(=O)(=O)c2ccc3ccccc3c2)CC1,0.63% (inactive)
4,c1ccc(-c2cc3c(NCC4COc5ccccc5O4)ncnc3s2)cc1 (stereo not drawn),98.8% (active)
5,O=C(COc1ccccc1Cl)Nc1ccc(C(=O)c2ccc(C(=O)O)cc2)cc1,0.1% (inactive)
6,Cc1cccc(C)c1NC(=O)Nc1ccccc1-n1ccnc1,-5.13% (inactive)
7,CC(NC(=O)COC(=O)c1ccc(Cl)cc1O)c1ccc(F)cc1 (stereo not drawn),-6.63% (inactive)
8,O=C(Cn1cc(-c2nnnn2-c2ccc(Cl)cc2)c(=O)c2ccccc21)c1ccccc1,-4.69% (inactive)
9,COc1cccc(-c2nn(C)c3sc(C(=O)N4CCN(c5ccccc5)CC4)cc23)c1,20.1% (inactive)
10,O=C(Nc1ccc(-c2ccc3nncn3n2)cc1)C1CCCCC1,-4.63% (inactive)
11,CCCCn1c(N)c(N2CCOCC2)c(=O)n(CC(=O)NCCc2ccccc2)c1=O,1.59% (inactive)
12,CCC(C)(C)n1nnnc1C(c1cccs1)N1CCN(Cc2ccccc2)CC1 (stereo not drawn),50.4% (active)
13,CC(OC(=O)c1ccccc1OCc1ccc(Cl)cc1)C(N)=O (stereo not drawn),10.8% (inactive)
14,Cc1ccc(NC(=O)c2oc(=O)c3ccccc3c2-c2ccccc2)c(C)c1,55.8% (active)
15,Cc1ccc(NC(=S)NC(=O)c2ccc(-c3ccccc3)cc2)c(C)c1,-4.31% (inactive)
16,OCC1(CCOc2ccccc2)CCN(Cc2cn[nH]c2-c2ccccc2)CC1,-2.84% (inactive)
17,CN1CCC(OC(=O)COc2ccc(Cl)cc2Cl)CC1,1.67% (inactive)
18,COCCNC(=O)/C(C#N)=C/c1cccc(OCc2ccccc2)c1,47% (inactive)
19,NS(=O)(=O)c1cccc(NC(=O)CN2CCCc3ccccc32)c1,-1.56% (inactive)
20,CC(CN1CCCCC1)OC(=O)c1ccccc1Cl (stereo not drawn),-4.92% (inactive)

row,SMILES,inhibition
1,O=C(Nc1ccc2nc3n(c(=O)c2c1)CCCCC3)c1ccccc1Cl,0.22% (inactive)
2,O=C(CCc1ccccc1)NCCc1cccs1,-9.15% (inactive)
3,COc1ccc2[nH]c(C)c(CCN(Cc3cccs3)C(=S)Nc3ccccc3OC)c2c1,66.1% (active)
4,NC(=O)COC(=O)c1sc2cc(F)ccc2c1Cl,-4.95% (inactive)
5,O=C(Nc1nc(-c2cccnc2)cs1)c1ccccc1F,-2.37% (inactive)
6,COc1ccc(N2C(=O)CC(Sc3n[nH]c(-c4ccc(C)cc4)n3)C2=O)cc1 (stereo not drawn),-3.19% (inactive)
7,CC1CC(C)CN(S(=O)(=O)c2ccc(C(=O)NN3CCOCC3)cc2)C1 (stereo not drawn),6.29% (inactive)
8,COc1cccc(NC(=O)c2ccc(S(=O)(=O)N(C)C)cc2)c1,-7.02% (inactive)
9,COc1ccc(N(CC(=O)NC2CCCC2)C(=O)CS(=O)CC(=O)Nc2ccc3c(c2)OCO3)cc1 (stereo not drawn),-10.1% (inactive)
10,CC(=O)NCC(=O)N1CCCC(C(=O)c2ccc3c4c(cccc24)CC3)C1 (stereo not drawn),1.15% (inactive)
11,COC(=O)c1ccccc1NC(=O)CN(Cc1ccc(Cl)cc1)S(C)(=O)=O,36.9% (inactive)
12,CN(CCOc1ccc(Br)cc1)CC(=O)Nc1cccc(S(=O)(=O)NC2=NCCC2)c1,-1.24% (inactive)
13,CC1CCCCC1NC(=O)COC(=O)Cc1ccc(Br)cc1 (stereo not drawn),-8.18% (inactive)
14,O=C(N/N=C/c1sc(N2CCCCC2)nc1-c1cccs1)c1cccnc1,66.3% (active)
15,COc1cc2[nH]c(=O)n(Cc3ccc(C(=O)NC4CCN(Cc5ccccc5)CC4)cc3)c(=O)c2cc1OC,-5.05% (inactive)
16,COc1cc2c(C(=O)N3CCN(C)CC3)c(CSc3ccccc3)n(C)c2cc1Br,50.6% (active)
17,COc1cc(OC)nc(N/N=C(\c2ccccc2)c2ccncc2)n1,-5.12% (inactive)
18,Cc1ccc(-c2noc(CN3CCN(Cc4ccccc4)CC3)n2)cc1,52.1% (active)
